The source made the active and inactive calls. Rule for the calls: active = hit-call score of the fitted dose curve at least 0.9, where 1 is the maximum; inactive = score below 0.9.
Test: ATG_TA_CIS: Attagene CIS-FACTORIAL HepG2 Assay for human TA Basal Promoter (AID 2282964)
Settings: HepG2 Attagene CIS-factorial TA basal promoter reporter; actives raise or lower the signal
Method in brief: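 Background internal-marker endpoint from a 52-component HepG2 cis-reporter panel. Cells treated 24 h; reporter transcripts quantified via RT-PCR and CE fluorescence against DMSO baseline.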

SMILES | outcome
COC(=O)NS(=O)(=O)c1ccc(N)cc1 | inactive
CC(C)(C)C(=O)C(Oc1ccc(Cl)cc1)n1cncn1 (stereo unspecified) | inactive
Cc1c(COC(=O)[C@@H]2[C@H](/C=C(\Cl)C(F)(F)F)C2(C)C)cccc1-c1ccccc1 | inactive
CCOC(=O)C(C)OC(=O)c1cc(Oc2ccc(C(F)(F)F)cc2Cl)ccc1[N+](=O)[O-] (stereo unspecified) | inactive
CCN(CC)c1nc(C)cc(OP(=S)(OC)OC)n1 | inactive
COCC(=O)N(c1c(C)cccc1C)C(C)C(=O)OC (stereo unspecified) | inactive
CCCCC(C#N)(Cn1cncn1)c1ccc(Cl)cc1 (stereo unspecified) | inactive
Nc1cnn(-c2ccccc2)c(=O)c1Cl | inactive
CC(C)C1(C)N=C(c2ncccc2C(=O)O)NC1=O (stereo unspecified) | inactive
N#Cc1c(Cl)cccc1Cl | inactive
CCNC(=O)NC(=O)C(C#N)=NOC | inactive
Cc1cc(C)nc(Nc2ccccc2)n1 | inactive
CC(C)=CC1C(C(=O)OCc2coc(Cc3ccccc3)c2)C1(C)C (stereo unspecified) | inactive
COCc1cnc(C2=NC(C)(C(C)C)C(=O)N2)c(C(=O)O)c1 (stereo unspecified) | inactive
CCOc1nc(F)cc2nc(S(=O)(=O)Nc3c(Cl)cccc3Cl)nn12 | inactive
CCN(CC)C(=O)C(C)Oc1cccc2ccccc12 (stereo unspecified) | inactive
CS(=O)(=O)c1cc(C(F)(F)F)ccc1C(=O)c1cnoc1C1CC1 | inactive
CNC(=O)N(C)c1nnc(C(C)(C)C)s1 | inactive

SMILES | outcome
COC(=O)NC(=S)Nc1ccccc1NC(=S)NC(=O)OC | inactive
CCOP(=O)(OCC)Oc1nc(Cl)c(Cl)cc1Cl | inactive
CC(C)N1C(=O)N(c2ccccc2)CSC1=NC(C)(C)C | inactive
COP(=S)(OC)SCn1nnc2ccccc2c1=O | inactive
O=C(Nc1ccccc1-c1ccc(Cl)cc1)c1cccnc1Cl | inactive
O=P(O)(O)CCCl | inactive
C=CCOC(=O)C(C)(C)OC(=O)c1cc(-n2c(=O)cc(C(F)(F)F)n(C)c2=O)ccc1Cl | inactive
O=c1n(Cl)c(=O)n(Cl)c(=O)n1Cl | inactive
Clc1nc(Cl)nc(Nc2ccccc2Cl)n1 | inactive
CC1(C)CON(Cc2ccccc2Cl)C1=O | inactive
COC(=O)c1c(C(F)F)nc(C(F)(F)F)c(C2=NCCS2)c1CC(C)C | inactive
CO/N=C(/C1=NOCCO1)c1ccccc1Oc1ncnc(Oc2ccccc2Cl)c1F | inactive
CCOc1cc(C(C)(C)C)ccc1C1COC(c2c(F)cccc2F)=N1 (stereo unspecified) | inactive
CCSC(=O)N1CCCCCC1 | inactive
COc1cc(OC)nc(NC(=O)NS(=O)(=O)c2ncccc2OCC(F)(F)F)n1 | inactive
CSC(=O)c1c(C(F)F)nc(C(F)(F)F)c(C(=O)SC)c1CC(C)C | inactive
CC(C)Oc1cccc(NC(=O)c2ccccc2C(F)(F)F)c1 | inactive
CN=C=S | inactive
